Measurements published in PubChem BioAssay (EPA / NIEHS).
Active and inactive are the calls of the source. How the source made its calls: active means hit-call score of the fitted dose curve at least 0.9, where 1 is the maximum; inactive means score below 0.9.

Assay: ATG_NFI_CIS: Attagene CIS-FACTORIAL HepG2 Assay for human Nuclear Factor I (NFI) (AID 2282989)
Conditions: HepG2 cis-regulatory reporter, NFI response element transcription; actives raise or lower the signal
Method: ATG_CIS is a cell-based, multiplexed-readout assay that uses HepG2, a human liver cell line, with measurements taken at 24 hours after chemical dosing in a 24-well plate.ATG_NFI_CIS is one of 52 assay component(s) measured or calculated from the ATG_CIS assay. It is designed to make measurements of mRNA induction, a form of inducible reporter, as detected with fluorescence intensity signals by Reverse transcription polymerase chain reaction (RT-PCR) and Capillary electrophoresis technology.Data from the assay component ATG_NFI_CIS was analyzed into 1 assay endpoint. This assay endpoint, ATG_NFI_CIS, was analyzed with bidirectional fitting relative to DMSO as the negative control and baseline of activity. Using a type of inducible reporter, measures of mRNA for gain or loss-of-signal activity can be used to understand the reporter gene at the transcription factor-level as they relate to the gene NFIA. Furthermore, this assay endpoint can be referred to as a primary readout, because this assay has produced multiple assay endpoints where this one serves a reporter gene function. To generalize the intended target to other relatable targets, this assay endpoint is annotated to the dna binding intended target family, where the subfamily is nuclear factor I.
Human liver HepG2 cells are transiently transfected with multiple reporter transcription units (MRTUs) in 6-well plates using FuGene 6 reagent (Roche; 3 ml FuGene/1 mg DNA). The MRTU constructs are regulated by a cis-regulating element (promoter). […] A major difference between the CIS and TRANS system is that in CIS activities of endogenous TFs are measured, whereas the TRANS assay evaluates changes in activities of exogenous, chimeric NR-Gal4 proteins. […] At the end of 24 hour incubation, total RNA was isolated using TriZol reagent (Invitrogen). The isolated RNA is then reverse-transcribed using oligo(dT) primer and Mo-MLV reverse transcriptase (Invitrogen) with DNAse I (Ambion) treatment for 30 min. The one-tenth of the produced cDNA was amplified by PCR using Taq DNA polymerase (Invitrogen) and two reporter sequence-specific primers. The PCR products were fluorescently labeled by primer extension with 6-arboxyfluorescein (6-FAM) 5'-labeled reporter sequence-specific primer (2 min at 95 C, 20 s at 68 C and 10 min at 72 C) and these products were digested with 5U of HpaI (New England Biolabs) for 2h at 37 C. The fragments were purified using Qiaquick PCR columns (Qiagen), analyzed on an ABI 3130xL genetic analyzer (Applied Biosystems) with peak positions identified by using a set of X-rhodamine (ROX)-labeled MapMarker1000 molecular weight standards (BioVentures). The raw capillary electrophoresis data was processed using Attagraph software (Attagene).

Structure (SMILES) | outcome | AC50
Cc1nc(-c2ccc3c(c2)CCN(CCC2CCC(NC(=O)/C=C/c4ccc(F)cc4)CC2)CC3)no1 (stereo not given) | inactive | –
COc1ccc2c(c1)c(CC(=O)O)c(C)n2C(=O)c1ccc(Cl)cc1 | inactive | –
COc1cc(C=O)ccc1O | inactive | –
CC(C)c1ccc(C(=O)N=C(N)N)cc1S(C)(=O)=O | inactive | –
Cc1cc(=O)[nH]c(=S)[nH]1 | inactive | –
C[Si]1(C)O[Si](C)(C)O[Si](C)(C)O[Si](C)(C)O1 | inactive | –
CCCCCCCC=O | inactive | –
CC1=C(/C=C/C(C)=C/C=C/C(C)=C/CO)C(C)(C)CCC1 | inactive | –
C1CCC(SSC2CCCCC2)CC1 | – | 161 µM (active)
O=C(O)CCCCC(=O)O | inactive | –
Cc1ccc(N(C)C)cc1 | inactive | –
O=C(N[C@@H](Cc1ccccc1)[C@@H](O)C(=O)N1C[C@@H](O)[C@@H](O)C1)c1cc2cc(Cl)ccc2[nH]1 | inactive | –
CCCCCCC(=O)OCC | inactive | –
Cc1cccc(Nc2cc(Cl)nc(SCC(=O)O)n2)c1C | inactive | –
COc1cc(-c2nc(NC(=O)c3cc4cc(C)cc(C)c4n3CC(=O)O)sc2CCC2CCCCC2)c(OC)cc1Cl | – | 27 µM (active)
O=[N+]([O-])C(CO)(CO)CO | inactive | –
Cc1ccc(C)c(C)c1 | inactive | –
O=C(OCCCCCOC(=O)c1ccccc1)c1ccccc1 | inactive | –
Nc1nc(N)c2nc(CNc3ccc(C(=O)N[C@@H](CCC(=O)O)C(=O)O)cc3)cnc2n1 | inactive | –
Cc1ccc(Cl)cc1 | inactive | –

Structure (SMILES) | outcome | AC50
COc1cc(/C=C/C(=O)CC(=O)/C=C/c2ccc(O)c(OC)c2)ccc1O | – | 33.4 µM (active)
CCCCN(CCCC)CCCC | inactive | –
Cc1ccc(C)c(O)c1C | inactive | –
CCNc1cccc(C)c1 | inactive | –
Cc1nc(C)nc(N2C[C@@H](C)N(c3ccnc([C@@H](C)O)n3)[C@@H](C)C2)n1 | inactive | –
O=c1c(O)c(-c2ccc(O)c(O)c2)oc2cc(O)cc(O)c12 | inactive | –
CC1(C)NC(=O)NC1=O | inactive | –
CC(=O)C(C)=CC1C(C)=CCCC1(C)C (stereo not given) | inactive | –
CC(C)(C)c1cc(O)c(C(C)(C)C)cc1O | – | 30.6 µM (active)
COc1cccc2c1C(=O)c1c(O)c3c(c(O)c1C2=O)C[C@@](O)(C(=O)CO)C[C@@H]3O[C@H]1C[C@H](N)[C@H](O)[C@H](C)O1 | inactive | –
NC(=O)Cn1c(=O)cc(CCN2CCN(c3nccc4sccc34)CC2)c2ccc(F)cc21 | inactive | –
Nc1ccc2c(c1)C(=O)c1ccccc1C2=O | inactive | –
CCCCCC(=O)O | inactive | –
CC(CO)OC(C)CO (stereo not given) (tested in a mixture with another compound) | inactive | –
CN1CCN(Cc2cc(-c3ccc4[nH]c(=O)oc4c3)co2)[C@@H](c2ccc(F)cc2)C1 | inactive | –
CCCCCCCCCCO | inactive | –
CNCc1cc(F)ccc1Oc1ccc(Cl)c(Cl)c1 | inactive | –
CCCCCCCCCCCC(=O)OC | inactive | –
Cc1cc(NC(=O)C(=O)O)cc(C)c1Oc1ccc(O)c2c1CCC2 | inactive | –
CCOC(=O)C(C)(C)Oc1ccc(Cl)cc1 | inactive | –
